Assay results from PubChem BioAssay (EPA / NIEHS).
Values joined by “and” are separate entries in the source; they are usually repeats but may differ in a detail not shown here. Equal values may be shown once. Results filed as inconclusive are left out. Active and inactive are the calls of the source. The calls were made as follows: active = hit-call score of the fitted dose curve at least 0.9, where 1 is the maximum; inconclusive = response in the unintended direction; inactive = score below 0.9.

Assay: TOX21_p53_BLA_p5_viability: Viability Assessment in the Tox21 HCT-116 p53 Agonism Beta-lactamase Assay, Phase 5 (AID 2283600)
Procedure, shortened: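 HCT-116 p53 beta-lactamase reporter cells, 4000/well, were exposed to compound (pin transfer, 217-fold dilution) for 16 hours at 37C. Cellular ATP was read by CellTiter-Glo luminescence after 30 min at room temperature.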

Row | Compound | outcome | AC50
1 | CCC[C@@]1(CCc2ccccc2)CC(O)=C([C@H](CC)c2cccc(NS(=O)(=O)c3ccc(C(F)(F)F)cn3)c2)C(=O)O1 | inactive | –
2 | COc1cc2c(Nc3ccc(Br)cc3F)ncnc2cc1OCC1CCN(C)CC1 | inactive | –
3 | CO[C@@H]1[C@H](OC(=O)/C=C/C=C/C=C/C=C/C(=O)O)CC[C@]2(CO2)[C@H]1[C@@]1(C)O[C@@H]1CC=C(C)C | inactive | –
4 | NC(N)=NCc1cccc(I)c1 | inactive | –
5 | Nc1c2ccccc2nc2ccccc12 | inactive | –
6 | Clc1cccc(Cl)c1NC1=NCCN1 | inactive | –
7 | CCCC(=O)O[C@]1(C(=O)CCl)[C@@H](C)C[C@H]2[C@@H]3CCC4=CC(=O)C=C[C@]4(C)[C@@]3(F)C(=O)C[C@@]21C | inactive | –
8 | CCCCCCNC(=O)n1cc(F)c(=O)[nH]c1=O | – | 1.02 µM (active)
9 | CO[C@H]1C[C@@H]2CC[C@@H](C)[C@@](O)(O2)C(=O)C(=O)N2CCCC[C@H]2C(=O)O[C@H]([C@H](C)C[C@@H]2CC[C@@H](OCCO)[C@H](OC)C2)CC(=O)[C@H](C)/C=C(\C)[C@@H](O)[C@@H](OC)C(=O)[C@H](C)C[C@H](C)\C=C/C=C/C=C/1C | – | 20.6 µM (active)
10 | Cc1nc(Nc2ncc(C(=O)Nc3c(C)cccc3Cl)s2)cc(N2CCN(CCO)CC2)n1 | inactive | –
11 | Cc1c(O)cccc1C(=O)N[C@@H](CSc1ccccc1)[C@H](O)CN1C[C@H]2CCCC[C@H]2C[C@H]1C(=O)NC(C)(C)C | – | 33.1 µM (active) and 19.5 µM (active)
12 | CC(=O)NCCCS(=O)(=O)O | inactive | –
13 | O=C1Cc2cc(CCN3CCN(c4nsc5ccccc45)CC3)c(Cl)cc2N1 | inactive | –
14 | C1=CCC(c2ccccc2)CC1 (centres undefined) | inactive | –
15 | CN(C)CCOC(=O)COc1ccc(Cl)cc1 | inactive | –
16 | O=C1C(=O)c2ncccc2-c2cccnc21 | inactive | –
17 | CC1(C)S[C@@H]2[C@H](NC(=O)[C@H](N)c3ccc(O)cc3)C(=O)N2[C@H]1C(=O)O | inactive | –
18 | CC1(C)N=C(N)N=C(N)N1c1ccc(Cl)cc1 | – | 7.84 µM (active)
19 | CCCCC(=O)O[C@]1(C(=O)CO)[C@@H](C)C[C@H]2[C@@H]3CCC4=CC(=O)C=C[C@]4(C)[C@@]3(F)[C@@H](O)C[C@@]21C | inactive | –
20 | NNc1nncc2ccccc12 | inactive | –

Row | Compound | outcome | AC50
21 | COC(=O)Nc1nc2ccc(Sc3ccccc3)cc2[nH]1 | inactive | –
22 | C#CCC(Cc1cnc2nc(N)nc(N)c2n1)c1ccc(C(=O)N[C@@H](CCC(=O)O)C(=O)O)cc1 (some centres undefined) | – | 0.538 µM (active)
23 | O=C(O)CN(CCN(CC(=O)O)CC(=O)O)CC(=O)O | inactive | –
24 | CNC(=O)c1cc(Oc2ccc(NC(=O)Nc3ccc(Cl)c(C(F)(F)F)c3)cc2)ccn1 | inactive | –
25 | O=c1[nH]c(=O)n([C@H]2C[C@H](O)[C@@H](CO)O2)cc1F | – | 0.595 µM (active)
26 | O=C(Nc1ccc(Cl)c(Cl)c1)C1CC1 | inactive | –
27 | Cc1nc2ccccc2n1Cc1ccc(Cl)cc1 | inactive | –
28 | Cc1nc2sccn2c(=O)c1CCN1CCC(=C(c2ccc(F)cc2)c2ccc(F)cc2)CC1 | inactive | –
29 | C[n+]1c2cc(N)ccc2cc2ccc(N)cc21 (tested in a mixture with another compound) | inactive | –
30 | CCOC(=O)n1ccn(C)c1=S | inactive | –
31 | COc1cc(C)c(/C=C/C(C)=C/C=C/C(C)=C/C(=O)O)c(C)c1C | inactive | –
32 | CC1(C)[C@@H](O[C@H]2O[C@H](C(=O)O)[C@@H](O)[C@H](O)[C@H]2O[C@@H]2O[C@H](C(=O)O)[C@@H](O)[C@H](O)[C@H]2O)CC[C@]2(C)[C@H]3C(=O)C=C4[C@@H]5C[C@@](C)(C(=O)O)CC[C@]5(C)CC[C@@]4(C)[C@]3(C)CC[C@@H]12 | inactive | –
33 | CC[C@@]1(O)C(=O)OCc2c1cc1n(c2=O)Cc2cc3c(CN(C)C)c(O)ccc3nc2-1 | – | 7.27 µM (active)
34 | COc1ccc(Cl)cc1C(=O)NCCc1ccc(S(=O)(=O)NC(=O)NC2CCCCC2)cc1 | inactive | –
35 | CC(C)(C)CC(C)(C)c1ccc(O)c(Cc2ccc(Cl)cc2Cl)c1 | – | 13.8 µM (active)
36 | O=C(O)c1cccc(-c2noc(-c3ccccc3F)n2)c1 | inactive | –
37 | Oc1c(I)cc(I)c2cccnc12 | inactive | –
38 | Cc1cc(Nc2ccccc2C(=O)O)ccc1Cl | inactive | –
39 | CC(C)=CCC1=C(O)c2ccccc2C(=O)C1=O | inactive | –
